# Screening data from PubChem.
# A selection: hits, their analogues and other compounds. The true share with any hit is near 3.2%.
# ERb SRC1 inh: blocks coactivator binding to human estrogen receptor beta; Q92731; TR-FRET ER-beta LBD / SRC1-Cy5 peptide binding; receptor agonist-loaded with 1 µM estradiol; inhibition, % at 25.6 µM; actives 1.3% (n = 86,000); AID 633;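 active = compounds whose percent inhibition of the receptor-coactivator binding signal exceeds about 50% in the single-dose screen, limit read from the data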;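 also: 0% = receptor plus peptide wells without compound and 100% = peptide-only wells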
# Target sequence (Q92731 whole entry, looked up, the tested form may be a part): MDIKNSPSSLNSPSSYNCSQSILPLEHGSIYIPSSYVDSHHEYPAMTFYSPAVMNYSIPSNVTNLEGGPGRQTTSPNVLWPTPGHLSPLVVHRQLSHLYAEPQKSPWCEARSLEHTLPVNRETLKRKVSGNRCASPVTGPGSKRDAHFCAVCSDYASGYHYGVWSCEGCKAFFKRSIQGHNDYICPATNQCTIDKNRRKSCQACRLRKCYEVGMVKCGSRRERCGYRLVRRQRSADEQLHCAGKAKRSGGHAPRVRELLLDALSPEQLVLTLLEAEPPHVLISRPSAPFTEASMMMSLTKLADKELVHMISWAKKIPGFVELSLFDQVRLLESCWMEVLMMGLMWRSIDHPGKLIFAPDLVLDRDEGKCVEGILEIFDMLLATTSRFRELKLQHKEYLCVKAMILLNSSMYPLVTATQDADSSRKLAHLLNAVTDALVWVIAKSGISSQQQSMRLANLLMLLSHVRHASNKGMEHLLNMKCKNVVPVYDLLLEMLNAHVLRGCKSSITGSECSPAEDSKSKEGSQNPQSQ
# ERa SRC1 inh: blocks coactivator binding to human estrogen receptor alpha | actives 1.7% (n = 86,000) | P03372 | inhibition, % at 25.6 µM | TR-FRET ER-alpha LBD / SRC-1 peptide, estradiol-bound; in the data active = inhibition above about 50%;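 also: 0% = receptor plus peptide control and 100% = peptide only without receptor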
# ERa coact pot: enhances coactivator binding to human estrogen receptor alpha; TR-FRET ERalpha-LBD/SRC-Cy5 coactivator binding, 2 h; 100 = basal binding, no effect; actives 1.3% (n = 86,000); coactivator binding (% of control), % at 25.6 µM; P03372; AID 639; in the data active = activity above about 200%;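 also: binding measured in presence of low estradiol as agonist stimulus; 0% = peptide alone without receptor and 100% = receptor with peptide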
# FAK blocker: inhibitors of human focal adhesion kinase; Q05397; biochemical FAK kinase activity assay; inhibition, %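 (tested at 7 µM)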; actives 0.84% (n = 97,000); AID 727;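 also: 0% = DMSO and 100% = reference compound high control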
# FAK inh conf: confirmation of human focal adhesion kinase (FAK) inhibitors; shares compounds with FAK blocker; FAK kinase biochemical inhibition assay; actives 28% (n = 750); AID 794; inhibition, % at 7 µM
# Starred values were filed as active, the others as inactive; . = no result shown; [ ] = remark or other dose. Rule as the data show it, unless noted: active = inhibition above about 19%; inactive = the rest.
SMILES,ERb SRC1 inh,ERa SRC1 inh,ERa coact pot,FAK blocker,FAK inh conf
CCOC(=O)c1ccc(NC(=O)CSc2nc(NC(=O)c3ccccc3)c3c(C)c(C)oc3n2)cc1,-14,-7,87,27*,7
COc1ccc(-n2cnnc2SCC(=O)Nc2cc(C(C)(C)C)nn2-c2ccccc2)cc1,-8,2,100,23*,12
CCOc1cc2[nH]c(=S)n(CCN3CCC(C)CC3)c(=O)c2cc1OCC,-5,1,104,0,.
CC1CCCCN1S(=O)(=O)c1ccc(NC(=O)CSc2nnnn2C)cc1 (configuration not stated),21,24,94,.,.
CC(=O)Nc1ccc(S(=O)(=O)N(C)CC(=O)NC2=NCCS2)cc1,7,8,97,-3,.
Cc1ccc(-c2c(C#N)c(N)n3c(nc4ccccc43)c2C#N)cc1,.,.,.,24*,3
CN(Cc1ccccc1)C(=O)CSc1nc2ccccc2c(=O)n1Cc1ccco1,1,8,113,8,.
COc1cc(OC)cc(C(=O)Nc2ccc(-n3cnnn3)c(C)c2)c1,-8,-6,127,-5,.
Cc1ccsc1C=Nc1ccc(O)cc1,76*[fluorescence artefact?],35,64,50*,1
c1ccc(-c2ccc(C3=Nn4c(Cn5nnc6ccccc65)nnc4SC3)cc2)cc1,.,.,.,2,.
CCOC(=O)c1cn(-c2ccccc2)nc1-c1cccnc1,0,6,103,.,.
Cc1cc2ncn(S(=O)(=O)N(C)C)c2cc1C,-5,3,92,19*,5
CCOC(=O)CNC(=O)c1sc2ncnc(N3CCc4ccccc4C3)c2c1C,0,4,110,42*,33*
c1ccc2c(c1)CC1(CCCC1)n1nnnc1-2,5,7,124,1,.
CCOc1ccc(-c2cc(CCCC(=O)NCc3ccc(C)cc3)no2)cc1,.,.,.,3,.
Cc1ccc(C(=O)COC(=O)c2ccc3c(c2)C(=O)N(c2cccc4ncccc24)C3=O)cc1C,.,.,.,39*,23*
Cn1nccc1C(=O)N1CCN(c2ccc(F)cc2)CC1,-7,-13,111,-1,.
Oc1ccc(N=Cc2ccc(O)c(O)c2)cc1,.,.,.,22*,2
O=C(Oc1ccccc1Cl)c1ccccc1P(=O)(O)O,10,5,98,72*,68*
COc1ccc(C(=O)c2sc3nc(-c4ccccc4)ccc3c2N)cc1OC,.,.,.,59*,34*
O=C1c2ccccc2C(=O)C1c1ccnc2ccccc12,31,15,242*,51*,34*
COc1ccc(CCNC(=O)c2ccc3nc(-c4ccco4)c(-c4ccco4)nc3c2)cc1OC,94*[fluorescence artefact?],90*[fluorescence artefact?],36,54*,2
Cc1ccc(C2NC(=O)NC3=C2CCc2ccccc23)cc1 (configuration not stated),8,14,86,19*,-2
COCCNC(=O)C(c1ccc(C)o1)N(C(=O)c1snc(C(N)=O)c1N)c1cc(C)cc(C)c1 (configuration not stated),99*[fluorescence artefact?],4,96,23*,8
O=C(c1ccco1)N(CCC(c1ccccc1)c1ccco1)Cc1ccco1 (configuration not stated),.,.,.,20*,4
SMILES,ERb SRC1 inh,ERa SRC1 inh,ERa coact pot,FAK blocker,FAK inh conf
Cc1ccc(-n2nnnc2SCC(=O)Nc2ccc3c(c2)OCCO3)cc1C,3,20,124,1,.
CCN(CC)S(=O)(=O)c1cccc(C(=O)Nc2nc3cc4c(cc3s2)OCCO4)c1,-1,2,122,.,.
CC(C)(C)NC(=O)COC(=O)c1cc(F)c(F)cc1Cl,.,.,.,-1,.
N#Cc1ccccc1Cn1c(=O)n(CCC(=O)NCc2ccco2)c(=O)c2ccccc21,-4,-9,128,.,.
NS(=O)(=O)c1ccc(NS(=O)(=O)c2ccc(NC(=O)c3ccc(-c4ccccc4)cc3)cc2)cc1,.,.,.,30*,14
CSc1nc(N(C)CCO)c2sc3nc(-c4ccco4)c4c(c3c2n1)CCC4,.,.,.,36*,-1
Cc1n[nH]c(C)c1N=Nc1cc(Cl)ccc1Cl,.,.,.,41*,21*
Cc1noc(C)c1C(=O)N1CCN(Cc2ccccc2)CC1,-12,2,97,-1,.
COc1ccc(Br)cc1CNc1ccc(O)cc1,31,13,69,47*,1
O=C(Nc1nnc(-c2ccco2)s1)C1CCCCC1,10,10,160,-4,.
CCCC1(C(=O)OCC)NC(c2ccc(OC)cc2OC)C2C(=O)N(c3ccc4c(c3)OCCO4)C(=O)C21 (configuration not stated),-16,-23,108,0,.
CCn1cc(SCC(=O)NCc2ccc3c(c2)OCO3)c2ccccc21,53*,-5,111,.,.
N#CCCn1nc(-c2ccccc2)cc1Nc1ccccc1NC(=O)c1cccs1,-3,-29,105,.,.
Cc1cc(C)c(NC(=O)C(C)Sc2nnc(-c3ccco3)n2-c2ccccc2)c(C)c1 (configuration not stated),.,.,.,-6,.
